Screening results as filed in PubChem BioAssay.
Rows were chosen to be rich in hits. Some 4.5% of all compounds tested hit in one or more screens of this group.
HTT promoter inh: inhibitors of huntingtin promoter activity; HEK293 HTT promoter firefly luciferase reporter, 24 h; Potency, µM (series often up to 57.5 µM), for inactives: at the top dose activity change, negative = inhibition, usual class: inhibitors; actives 0.93% (n = 48,000); AID 1508623; further: potency means the concentration at half of the fitted maximal effect; nearly all actives have a fitted effect of over 50% in size
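Firefly luciferase signal from promoter-reporter HEK293 cells was scaled between vehicle (0%) and zero RLU (-100%). Compounds were tested at final concentrations of up to 57.5 uM over 24 h at 37 degrees C. PTC124 at 50 uM final served as control inhibitor.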
OvCa metastasis: blocks SKOV3ip1 adhesion and invasion in omental model; SKOV3ip1-GFP adhesion/invasion on 3D omental model, fluorescence; actives 0.1% (n = 46,000); Potency, µM (titrated, usually from 45.8 µM), without a hit: at the highest dose activity change, negative = inhibition, hits mostly inhibitors; AID 1963576;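 further: potency means the concentration at half of the fitted maximal effect; plate controls were DMSO wells for no effect and tomatine positive control wells for full effect; nearly all actives have a fitted effect of over 65% in size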
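A 3D layer of primary human omental fibroblasts, mesothelial cells, fibronectin and collagen I, grown 48 hr, received SKOV3ip1-GFP cells in serum-free medium plus compounds at 0.36-46 umol/L. After 2 hr RT and 16 hr 37 C, fixed adherent GFP cells were counted; normalized to DMSO and tomatine.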
HTT-AS act: activates huntingtin-antisense promoter activity; actives 0.24% (n = 48,000); Potency, µM (series often up to 57.5 µM), for inactives: at the highest dose activity change, positive = activation, actives largely listed as activators; HEK293 HTT-AS promoter firefly luciferase reporter, 24 h; response scale: percent change from vehicle, -100% = no light; further: potency means the concentration at half of the fitted maximal effect; nearly all actives have a fitted effect of over 55% in size
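HEK293 cells carrying firefly luciferase reporters were seeded at 2,500 per well in Opti-MEM and cultured for 24 h. They were then treated with compounds at up to 57.5 uM final for 24 h at 37 degrees C before Dual-Glo luminescence readout.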
NTMT1 inh: NTMT1 methyltransferase inhibition. actives 2.5% (n = 59,000). Q9BV86. Potency, µM (doses to about 114 µM), for inactives: at the top dose activity change, negative = inhibition, most hits filed as inhibitors. NTMT1 MTase-Glo SAH luminescence, purified enzyme;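 further: potency means the concentration at half of the fitted maximal effect; plate controls were DMSO vehicle for no effect and no enzyme for full effect; nearly all actives have a fitted effect of over 65% in size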
Target sequence (Q9BV86 whole entry, looked up): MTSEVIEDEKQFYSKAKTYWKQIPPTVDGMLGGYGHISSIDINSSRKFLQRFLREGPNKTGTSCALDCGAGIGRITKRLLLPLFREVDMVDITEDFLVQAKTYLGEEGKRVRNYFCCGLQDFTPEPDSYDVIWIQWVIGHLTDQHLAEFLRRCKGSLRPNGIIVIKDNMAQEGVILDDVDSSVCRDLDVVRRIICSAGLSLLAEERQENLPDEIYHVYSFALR
DRV1 agonist: activates human resolvin D1 receptor GPR32; CHO-K1 GPR32 beta-arrestin PathHunter luminescence, 90 min; zero percent set by DMSO-only wells; activation, % at 76.9 µM; O75388; actives 2.5% (n = 48,000);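 active means activation of at least 60% and not above a set upper limit, about 1 call in 100 departs from these limits; inconclusive means activation of 40% to 60%, or above that upper limit; inactive means activation under 40%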; further: 0% is about no effect
Target sequence (O75388 whole entry, looked up): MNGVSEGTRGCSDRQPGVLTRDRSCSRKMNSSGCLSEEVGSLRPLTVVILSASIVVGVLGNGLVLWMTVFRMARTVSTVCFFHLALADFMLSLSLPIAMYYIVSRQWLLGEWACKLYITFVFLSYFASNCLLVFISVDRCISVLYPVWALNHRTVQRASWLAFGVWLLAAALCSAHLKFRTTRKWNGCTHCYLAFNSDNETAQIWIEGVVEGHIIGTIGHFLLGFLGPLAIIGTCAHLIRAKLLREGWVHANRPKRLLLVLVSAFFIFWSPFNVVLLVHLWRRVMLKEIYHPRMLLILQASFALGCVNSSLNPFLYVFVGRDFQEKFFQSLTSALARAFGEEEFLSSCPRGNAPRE
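Beta-arrestin recruitment read-out: luminescence from complemented beta-Gal in CHO-K1 GPR32 PathHunter cells, measured 1 h after detection reagent at ambient temperature following 90 min compound exposure at 37 °C; DMSO served as basal (EC0) control.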
The depositor's hits bear a star; i = inactive; u = inconclusive; x = not tested or not shown; ! = repeats disagree; [ ] = remark or other dose. Unless noted, the call rests on the fitted dose curve; in most records, active means well fitted curve in the direction sought with a large enough effect; inconclusive means small, poorly fitted or top-dose-only effect, or another doubt; inactive means no such curve, though single readings can be large; an effect the other way counts as inactive or inconclusive.

SMILES	HTT promoter inh	OvCa metastasis	HTT-AS act	NTMT1 inh	DRV1 agonist
CCCOc1ccc(C(=O)N(Cc2ccco2)Cc2ccco2)cc1	-9%	-20%	0%	-5%	-25
Cc1ccc(N2C(=O)CSC23C(=O)N(Cc2ccccc2F)c2ccccc23)cc1F (stereo not given)	25µM*	i	-33%	-1%	-23
Cc1ccc(C)c(NC(=O)CSc2nnc3[nH]c(=O)cc(-c4ccccc4)n23)c1	19%	2%	u	-16%	-18
Cc1noc2ncnc(N3CCN(c4cccc(C(F)(F)F)c4)CC3)c12	u	i	-45%	8%	9
Cc1cccc(-c2ccc3ncnc(NCc4cc(C)cs4)c3c2)c1	x	x	x	-2%	x
Cc1ccn2c(Nc3ccccc3C)c(-c3ccccn3)nc2c1	u	-13%	-46%	2%	-95
COc1ccc2c(c1)Oc1nc(-c3ccc(C)cc3)nc(SCC(=O)Nc3cccc(C(=O)O)c3)c1C2	x	x	x	22µM*	x
CNCCC(Oc1ccc(C(F)(F)F)cc1)c1ccccc1 (stereo not given)	-9%	x	-27%	-31%[57.5 µM]	104*!
O=C(Nc1ccc2oc(-c3cccnc3)nc2c1)c1ccc(-c2ccccc2)o1	u	-7%	-34%	u	-1
C=Cc1ccc(Cn2c(C)c(CNCCc3ccc(OCC)cc3)c(C(=O)O)c2C)cc1	0%	-4%	-29%	-18%	68*
Cc1cc2nc3ccc(=[N+](C)C)cc-3sc2cc1N	-12%	x	-20%	22µM*	-50
COc1cc(OC)cc(-c2nc3nc(C)c(CCC(=O)Nc4ccc(F)cc4F)c(C)n3n2)c1	-32%	-4%	-14%	89µM*	0
O=C(CSc1nc2cc3ccccc3cc2[nH]1)Nc1cccc(C(F)(F)F)c1	-26%	-5%	7%[11.5 µM]	11%	94*
COc1cc2nc(N3CCN(C(=O)c4ccco4)CC3)nc(N)c2cc1OC	u	-26%	-24%	1%	u
CC(=O)c1cccc(NS(=O)(=O)c2cccc(S(=O)(=O)c3ccc(Br)cc3)c2)c1	32µM*	2%	-54%	-7%	63*
COc1ccc(C(=O)Nc2ccc(N3CCOCC3)c(C(F)(F)F)c2)cc1OC	-39%	-19%	-37%	-30%	37
O=C(Nc1ccccc1Cl)N1CCSc2ccccc21	-12%	1%	-25%	-8%	-29
CC#CC(=O)N1CC[C@@H](n2c(=O)n(-c3ccc(Oc4ccccc4)cc3)c3c(N)ncnc32)C1	x	x	x	71µM*	x
COc1ccccc1CNC(=O)CSC1=Nc2ccccc2N=C(c2ccc(F)cc2)C1	-18%	i	-33%	14%	-17
Cc1ccc(Cl)cc1-n1ncc2c(NC3CCCCC3)ncnc21	u	3%	-12%	-3%	68*
COc1ccc(Cn2c(CO)cnc2SCc2ccccc2C)cc1	61%	-3%	u	-3%	-12
CN(C)c1ccc(/C=C(\C#N)c2nc3ccccc3c(=O)[nH]2)cc1	78%	-9%	u	35µM*	-4
O=C(O)c1cccc(-n2cccc2)c1	x	x	x	13%	x
COc1ccccc1N1CCN(CC(O)COc2cccc3ccccc23)CC1 (stereo not given)	-3%	8%	-13%	u	97*!
COc1ccc(CNC(=O)c2cn(-c3cccc(OC)c3)c(=O)c3ccccc23)cc1	-9%	0%	-15%	0%	-19
SMILES	HTT promoter inh	OvCa metastasis	HTT-AS act	NTMT1 inh	DRV1 agonist
COC(=O)C1CCc2sc(NC(=O)Cc3ccccc3)c(C(=O)Nc3ccc(Cl)cc3)c21 (stereo not given)	x	x	x	-8%	x
COc1cc2ncnc(Nc3ccc(O)c(Br)c3)c2cc1OC	x	x	x	40µM*	x
Cc1cccc(C(=O)Nc2cc3nn(-c4ccc(C(C)C)cc4)nc3cc2C)c1	10%	-8%	0%	16%	102*
COc1cc(OC)c(C2Nc3ccccc3-c3nnc(SCc4ccccc4)nc3O2)cc1OC (stereo not given)	6%	9%	28%	3%	64*
Cc1cnc(-c2ccccc2C(C)C)nc1NCc1cccs1	x	x	x	2%[57.5 µM]	x
COc1ccc(CNC(=O)CC(C)CC2=NS(=O)(=O)c3ccccc3N2)cc1 (stereo not given)	u	-4%	-23%	11%	5
O=C(Cn1c(-c2cccs2)cc2cc(F)ccc21)NCCCN1CCN(c2ccccc2F)CC1	u	-19%	-40%	12%	10
NC(=O)c1ccccc1NC(=O)CN1c2ccccc2S(=O)(=O)c2ccccc21	10%	7%	-2%	-3%	7
CCCCn1c(NCc2cc(Br)ccc2O)nc2ccccc21	u	i	-41%	5%	u
CN(CC=CC#CC(C)(C)C)Cc1cccc2ccccc12	1%	-5%	14%	-23%[57.5 µM]	x
CCc1nn2c(=O)cc(COC(=O)c3ccccc3)nc2s1	43%	i	4µM*	-4%	-50
CC(C)(C)NCC(O)c1ccc(O)c(CO)c1 (stereo not given)	1%	-7%	-2%	-8%	-9
Fc1ccc(-n2ncc3c(Nc4ccc5c(c4)OCCO5)ncnc32)cc1	2%	i	u	2%	92*
O=C(O)C[C@H](O)C[C@H](O)/C=C/c1c(C2CC2)nc2ccccc2c1-c1ccc(F)cc1	x	x	x	40µM*!	x
COc1ccccc1N1CCN(c2ccc(NC(=O)c3ccc(C)cc3)cc2C(=O)O)CC1	-20%	10%	7%	u	-1
O=C1CCc2cc(S(=O)(=O)Nc3cccc(F)c3)ccc2N1	x	x	x	-3%[57.5 µM]	x
CCOC(=O)c1ccc(NC(=O)Cn2nc3c4ccccc4n(Cc4cccc(F)c4)cc-3c2=O)cc1	-3%	-2%	-8%	79µM*	-6
COc1cc(-c2nc3cccc(C)n3c2Nc2ccc3c(c2)OCCO3)ccc1O	2%	1%	-6%	0%	61*
